Source: PubChem BioAssay (several laboratories)
TIM10 inh = growth inhibitors of isogenic TIM10 control yeast, primary screen, counter-screen for tim10-1 yeast inhibitor project, luminescence, uHTS; S. cerevisiae TIM10 strain growth, BacTiter-Glo luminescence, 24 h; inhibition, % at 10 µM; 1.4% of 330,000 active;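 active means inhibition of 40% or more at the single tested concentration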;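 further: wild-type TIM10 isogenic control strain grown at permissive 25 °C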
Beta2AR agonist = beta2AR agonists driving receptor internalization, primary screen, cell-based, FAP fluorogen, flow cytometry. 0.43% of 340,000 active. Am2.2-beta2AR cells. response, % (test concentration not listed). Beta-2 adrenergic receptor (Homo sapiens), P07550. AID 504454, 2011;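 active means response above a set limit, near 3 SD of response in nonfluorescent compounds, cut at about 42% in these data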
Target sequence (P07550 whole entry, looked up): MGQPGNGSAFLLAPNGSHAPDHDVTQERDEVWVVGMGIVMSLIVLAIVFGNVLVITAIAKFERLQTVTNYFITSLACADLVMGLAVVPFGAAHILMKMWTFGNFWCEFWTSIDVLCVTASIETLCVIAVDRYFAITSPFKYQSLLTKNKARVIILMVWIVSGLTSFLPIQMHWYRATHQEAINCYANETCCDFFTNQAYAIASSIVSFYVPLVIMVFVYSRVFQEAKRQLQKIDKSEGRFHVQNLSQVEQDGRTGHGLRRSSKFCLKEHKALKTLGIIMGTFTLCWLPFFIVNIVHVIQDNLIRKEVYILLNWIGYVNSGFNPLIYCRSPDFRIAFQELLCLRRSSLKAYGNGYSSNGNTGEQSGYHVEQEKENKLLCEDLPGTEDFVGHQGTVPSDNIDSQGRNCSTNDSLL
tim10-1 inh = growth inhibitors of tim10-1 mutant yeast, primary screen, luminescence, uHTS; S. cerevisiae tim10-1 ts strain growth, BacTiter-Glo, 24 h; inhibition, % at 20 µM; 2.2% of 330,000 active; AID 463190, 2010;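 active means inhibition of at least 40%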;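 further: mutant grown at 25 °C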
tim23-1 inh = growth inhibitors of tim23-1 mutant yeast, primary screen, luminescence, uHTS. 1.3% of 330,000 active. inhibition, % at 20 µM. S. cerevisiae tim23-1 growth, BacTiter-Glo luminescence, 24 h;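 active means growth inhibition of the mutant yeast at or above 50%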;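 further: temperature-sensitive mutant grown at 25 °C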
PfHsp90 set2 = growth inhibition of PfHsp90-expressing yeast, primary screen, antimalarial PfHsp90 inhibitor project, S. cerevisiae, BacTiter-Glo luminescence, single point, set 2; BacTiter-Glo ATP, 48 h; yeast lacking PDR1 and PDR3 efflux regulators; inhibition, % at 9.4 µM; 0.32% of 310,000 active; AID 504621, 2011;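 active means every replicate shows inhibition above about 80%, whatever the replicate mean, limit read from the data; inconclusive means mean inhibition reaches the set limit but some replicate falls short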
tim10-1 confirm = growth inhibitors of tim10-1 mutant yeast, confirmation, single concentration, luminescence, S. cerevisiae. S. cerevisiae tim10-1 ts strain growth, BacTiter-Glo, 24 h. inhibition, % at 20 µM. 56% of 7,400 active. shares compounds with tim10-1 inh. AID 463213, 2010;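 active means inhibition of yeast growth at or above a set limit in either of two repeat tests at 20 µM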;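 further: tim10-1 mutant grown at permissive 25 °C to find synthetic lethal compounds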
tim10 confirm = growth inhibitors of wild-type TIM10 yeast, confirmation, counter-screen for tim10-1 synthetic lethality project, single concentration, luminescence, S. cerevisiae; shares compounds with TIM10 inh; S. cerevisiae tim10 strain growth, BacTiter-Glo luminescence, 24 h; inhibition, % at 10 µM; 63% of 4,600 active; AID 463215, 2010;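 active means inhibition of yeast growth at or above a set limit in either of two replicates at 10 µM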; further: this counterscreen used the strain with wild-type TIM10
Numbers stand for hits; i = inactive; ? = inconclusive; nt = no result shown. An excerpt weighted towards active compounds, which were near 3.8% of everything screened.

SMILES	TIM10 inh	Beta2AR agonist	tim10-1 inh	tim23-1 inh	PfHsp90 set2	tim10-1 confirm	tim10 confirm
Cc1ccc(-c2nn(-c3ccccc3)cc2C=O)o1	71.7	i	63.2	i	i	64.5	70.1
N/C(Cc1ccc(Cl)cc1Cl)=N\OC(=O)c1ccccc1	86	i	65	i	nt	i	84
CC1CCN(C(=O)CSc2nc(C3CC3)nc3ccccc23)CC1	i	i	i	i	i	nt	nt
CC(C1CC1)N(Cc1ccccc1)C(=S)Nc1cccc(C(F)(F)F)c1 (stereo unspecified)	53	i	49	i	i	48	i
O=C(Nc1ccccc1F)c1ccc([N+](=O)[O-])s1	56	i	45	i	i	59	64
CC(=O)Nc1ccc(OCC(=O)N(CC(C)C)C2CCS(=O)(=O)C2)cc1 (stereo unspecified)	i	i	i	i	i	nt	nt
COCCN(CC(=O)Nc1cccc(C)c1C)C(=O)C1(c2ccc(Cl)cc2)CCC1	i	i	i	i	i	nt	nt
COC(=O)CSc1nnc([C@H](Cc2ccccc2)NC(=O)OC(C)(C)C)o1	i	i	i	i	i	nt	nt
Cc1sc(NC(=O)c2ccco2)c(C(c2cccnc2)N2CCN(C)CC2)c1C (stereo unspecified)	i	i	i	i	i	nt	nt
CNCc1ccccc1Sc1ccc(OC)cc1	i	i	i	i	i	nt	nt
C#CCOCCOCCOCCNc1nc(N2CCN(C(=O)[C@H](CCCCN)n3cc(CN)nn3)CC2)nc(N2CCN(C(=O)[C@H](CC(N)=O)n3cc(C(N)[C@H](C)CC)nn3)CC2)n1 (stereo partly specified)	i	i	i	i	i	nt	nt
COc1ccc(-c2cn3cc(C)ccc3n2)cc1OC	67.4	i	49.9	i	i	42.9	59.7
CC(=O)c1ccc(-c2ccccc2[C@H]2[C@H]3C=CC[C@@H](C)[C@@H]3C(=O)N2Cc2ccccc2)cc1	43	nt	45	i	nt	30	i
O=C(Oc1ccc(F)cc1C(=O)/C=C/c1cccs1)c1cccc([N+](=O)[O-])c1	50	i	51	i	i	40	i
Cc1cccc(CSc2nnc(-c3ccccn3)n2N)c1	i	i	i	i	i	nt	nt
Cc1ccc(OCC(=O)NNC(=O)c2ccc(NC(=O)C3CC3)cc2)c(C)c1	i	i	i	i	i	nt	nt
CCSc1nnc(NC(=O)CN2C(=O)NC3(CCCC3)C2=O)s1	i	i	i	i	i	nt	nt
COc1ccc(CNC(=O)Cn2cc(C)c(=O)[nH]c2=O)cc1	nt	i	nt	nt	i	nt	nt
CCOC(=O)c1cnc2c(ccc3ccccc32)c1NCCCN(C)C	81	i	50	i	i	65	80
CCN1/C(=C/C=C/c2oc3ccc(-c4ccccc4)cc3[n+]2CC)Oc2ccc(-c3ccccc3)cc21	63	nt	61	i	i	i	42
O=C(CN1C(=O)c2cccc([N+](=O)[O-])c2C1=O)NCc1ccccc1	i	i	i	i	i	nt	nt
O=C(NN1C(=O)/C(=C/c2cccnc2)SC1=S)C(c1ccccc1)c1ccccc1	42	i	49	i	nt	41	i
Cc1ccc(Nc2nc(N/N=C/c3c[nH]c4ccccc34)nc(N3CCOCC3)n2)cc1	i	i	i	i	i	nt	nt
CCOC(=O)c1ccc(N2C(=O)CC(N3CCCC(C)C3)C2=O)cc1 (stereo unspecified)	46.4	i	65.6	i	nt	66.2	46.6
Nn1cnnc1N/N=C/c1cccc(Cl)c1Cl	52	i	51	i	i	50	60
SMILES	TIM10 inh	Beta2AR agonist	tim10-1 inh	tim23-1 inh	PfHsp90 set2	tim10-1 confirm	tim10 confirm
C[C@H](CO)N1C[C@H](C)[C@@H](CN(C)S(=O)(=O)c2cn(C)cn2)Oc2c(NS(=O)(=O)c3cccs3)cccc2C1=O	i	i	i	i	i	nt	nt
CCC(=O)N1CCc2cc(S(=O)(=O)N3CCN(c4ccccn4)CC3)ccc21	43.8	i	42.8	i	i	37.2	i
Cc1cc(C)n(S(=O)(=O)c2ccc(F)cc2)n1	i	i	i	i	i	nt	nt
COC(=O)C(C(C)=O)C1=C/C(=N\S(=O)(=O)c2ccc(C)cc2)c2ccccc2C1=O (stereo unspecified)	43	i	40	i	i	41	i
CCOC(=O)C(C(=O)OCC)C(Nc1ccc(Br)cc1)c1ccccc1 (stereo unspecified)	51	i	51	i	i	39	52
CC(C1CC1)N(Cc1ccccc1)C(=S)Nc1ccccc1 (stereo unspecified)	42	i	42	i	i	i	40
CC(C)NC(=S)N/N=C/c1sc(N2CCCCC2)nc1-c1cccs1	49.7	i	53.4	i	i	47.8	35.4
CN1CCC(NC(=O)c2cccc(Oc3ccccc3)c2)CC1	i	i	i	i	i	nt	nt
O=C(N/N=C\c1ccc(-c2ccc([N+](=O)[O-])cc2)o1)c1ccc2c(c1)OCO2	i	i	i	i	i	nt	nt
Cc1ccc(/C(N)=N/OC(=O)c2ccc3ccccc3c2)cc1	55	i	54	i	i	53	66
CN(C)CCNc1ncnc2oc(-c3ccccc3)c(-c3ccccc3)c12	i	i	i	i	i	nt	nt
O=[N+]([O-])c1ccc(N2CCN(S(=O)(=O)c3ccccc3)CC2)cc1	i	i	i	i	i	nt	nt
O=C(/C=C/c1ccc(-c2ccccc2)o1)c1ccccc1	54	i	i	i	i	59	48
N=c1c(S(=O)(=O)c2ccc(Br)cc2)cc2c(=O)n3ccccc3nc2n1C1CCCCC1	i	i	i	i	i	nt	nt
CC(C)n1ncc2c(C(=O)NCCc3ccc(S(N)(=O)=O)cc3)cc(C3CC3)nc21	i	i	i	i	i	nt	nt
N/C(=N\OC(=O)Cc1ccccc1)c1ccc([N+](=O)[O-])cc1	i	i	i	i	i	nt	nt
C/C(=N\NC(=O)c1cc(-c2cccc([N+](=O)[O-])c2)n[nH]1)c1ccccc1O	nt	i	nt	nt	i	nt	nt
Cc1cc(C)c2c(ccc3ccccc32)n1	nt	i	nt	nt	i	nt	nt
CC[C@@H]1CC=C[C@H]2[C@H]1C(=O)N(Cc1ccccc1)[C@H]2c1ccc(C(F)(F)F)cc1	i	i	i	i	i	nt	nt
COc1ccc(N2CCN(CCCNC(=O)C(=O)c3c[nH]c4ccccc34)CC2)cc1	i	i	i	i	i	nt	nt
CCCCCCNC1=NCCS1	i	i	i	i	i	nt	nt
COc1ccc(S(=O)(=O)N2CCOCC2)cc1NC(=O)CN1C(=O)NC2(CCCCC2C)C1=O (stereo unspecified)	i	i	i	i	i	nt	nt
CCC(=O)N(Cc1ccco1)c1nc(C(=O)Nc2ccc(Cl)cc2)c(C)s1	44	i	46	i	i	35	38
O=C(Nc1ccccn1)c1ccc([N+](=O)[O-])o1	43.7	i	44.1	i	i	38.7	34.6
